{"source": "the supplement of paper PMC8007513", "tested_on": "Trichoderma virens ATCC 9645", "experiment": "growth yield (OD600) with compound + IPBC relative to untreated control; higher = less growth inhibition", "settings": "compound concentration: 100 uM, IPBC concentration: 200 ng/ml", "summary_of_the_method": "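Trichoderma virens ATCC 9645 spores, from potato dextrose agar plates grown for 7 days, were brought to 15,000 spores ml^−1 in potato dextrose broth and dispensed as 100 μl aliquots into 96-well plates. Each aliquot received library compounds at 100 μM final, with or without a biocide at 200 ng ml^−1, before growth at 30 °C and OD600 readings on a BioTek EL800 at 40 h and 72 h. Growth is expressed relative to the control containing neither agent and represents means of duplicate screens.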", "note": "Structures can show the parent of a compound that is named as a salt. ± gives the standard error. In all, about 1,300 compounds went through this assay and about 130 (10%) showed an effect of 50% or more. The full list was thinned out, with strong results kept by preference."}
{"smiles": "CC[C@H](C)C(=O)O[C@H]1C[C@@H](C)C=C2C=C[C@H](C)[C@H](CC[C@@H]3C[C@@H](O)CC(=O)O3)[C@H]21", "note": "[Lovastatin] + CCCCNC(=O)OCC#CI [3-iodo-2-propynyl butylcarbamate (IPBC)]", "values": [{"measurement": "growth yield", "setting": "40 h", "value": "104 ± 4", "unit": "%"}, {"measurement": "growth yield", "setting": "72 h", "value": "103 ± 1.6", "unit": "%"}]}
{"smiles": "CCCCOc1ccc(C(=O)CCN2CCCCC2)cc1", "note": "[Dyclonine hydrochloride] + CCCCNC(=O)OCC#CI [3-iodo-2-propynyl butylcarbamate (IPBC)]", "values": [{"measurement": "growth yield", "setting": "40 h", "value": "75.4 ± 1.1", "unit": "%"}, {"measurement": "growth yield", "setting": "72 h", "value": "90.8 ± 1.5", "unit": "%"}]}
{"smiles": "CC1=C(/C=C/C(C)=C/C=C/C(C)=C\\C(=O)O)C(C)(C)CCC1", "note": "[Isotretinoin] + CCCCNC(=O)OCC#CI [3-iodo-2-propynyl butylcarbamate (IPBC)]", "values": [{"measurement": "growth yield", "setting": "40 h", "value": 83.5, "unit": "%"}, {"measurement": "growth yield", "setting": "72 h", "value": "105 ± 16", "unit": "%"}]}
{"smiles": "O=C(O)CN(CCN(CC(=O)O)CC(=O)O)CCN(CC(=O)O)CC(=O)O", "note": "[Pentetic acid] + CCCCNC(=O)OCC#CI [3-iodo-2-propynyl butylcarbamate (IPBC)]", "values": [{"measurement": "growth yield", "setting": "40 h", "value": "18.7 ± 1.6", "unit": "%"}, {"measurement": "growth yield", "setting": "72 h", "value": "88.41 ± 0.73", "unit": "%"}]}
{"smiles": "CC(=O)OC[C@H]1O[C@@H]([S-])[C@H](OC(C)=O)[C@@H](OC(C)=O)[C@@H]1OC(C)=O.CCP(CC)CC.[Au+]", "note": "[Auranofin] + CCCCNC(=O)OCC#CI [3-iodo-2-propynyl butylcarbamate (IPBC)]", "values": [{"measurement": "growth yield", "setting": "40 h", "value": "23.2 ± 1.3", "unit": "%"}, {"measurement": "growth yield", "setting": "72 h", "value": "29.7 ± 2.4", "unit": "%"}]}
{"smiles": "COc1cccc(C2(O)CCCCC2CN(C)C)c1", "note": "(stereo not drawn) [Tramadol hydrochloride] + CCCCNC(=O)OCC#CI [3-iodo-2-propynyl butylcarbamate (IPBC)]", "values": [{"measurement": "growth yield", "setting": "40 h", "value": "87.5 ± 2.1", "unit": "%"}, {"measurement": "growth yield", "setting": "72 h", "value": "90.51 ± 0.73", "unit": "%"}]}
{"smiles": "CCc1cccc(CC)c1NC(=O)CN(CC(=O)O)CC(=O)O", "note": "[Etifenin] + CCCCNC(=O)OCC#CI [3-iodo-2-propynyl butylcarbamate (IPBC)]", "values": [{"measurement": "growth yield", "setting": "40 h", "value": "87.7 ± 4.1", "unit": "%"}, {"measurement": "growth yield", "setting": "72 h", "value": "94.4 ± 2.3", "unit": "%"}]}
{"smiles": "CCC(Cc1c(I)cc(I)c(N)c1I)C(=O)O", "note": "(stereo not drawn) [Iopanoic acid] + CCCCNC(=O)OCC#CI [3-iodo-2-propynyl butylcarbamate (IPBC)]", "values": [{"measurement": "growth yield", "setting": "40 h", "value": "70.2 ± 2.5", "unit": "%"}, {"measurement": "growth yield", "setting": "72 h", "value": "88.3 ± 4.4", "unit": "%"}]}
{"smiles": "COCCCOc1cc(C[C@@H](C[C@H](N)[C@@H](O)C[C@H](C(=O)NCC(C)(C)C(N)=O)C(C)C)C(C)C)ccc1OC", "note": "[Aliskiren hemifumarate] + CCCCNC(=O)OCC#CI [3-iodo-2-propynyl butylcarbamate (IPBC)]", "values": [{"measurement": "growth yield", "setting": "40 h", "value": "93.4 ± 5.1", "unit": "%"}, {"measurement": "growth yield", "setting": "72 h", "value": "99.1 ± 1.1", "unit": "%"}]}
{"smiles": "CC(=O)OCC1=C(C(=O)O)N2C(=O)[C@@H](NC(=O)Cc3cccs3)[C@H]2SC1", "note": "[Cephalothin sodium salt] + CCCCNC(=O)OCC#CI [3-iodo-2-propynyl butylcarbamate (IPBC)]", "values": [{"measurement": "growth yield", "setting": "40 h", "value": "91.7 ± 8.4", "unit": "%"}, {"measurement": "growth yield", "setting": "72 h", "value": "90.9 ± 7.9", "unit": "%"}]}
{"smiles": "COc1ccc(C[C@@H]2c3cc(OC)c(OC)cc3CC[N@+]2(C)CCC(=O)OCCCCCOC(=O)CC[N@@+]2(C)CCc3cc(OC)c(OC)cc3[C@H]2Cc2ccc(OC)c(OC)c2)cc1OC", "note": "[Cisatracurium besylate] + CCCCNC(=O)OCC#CI [3-iodo-2-propynyl butylcarbamate (IPBC)]", "values": [{"measurement": "growth yield", "setting": "40 h", "value": "78.3 ± 2.1", "unit": "%"}, {"measurement": "growth yield", "setting": "72 h", "value": "85.9 ± 4.1", "unit": "%"}]}
{"smiles": "COc1c(N2C[C@@H]3CCCN[C@@H]3C2)c(F)cc2c(=O)c(C(=O)O)cn(C3CC3)c12", "note": "[Moxifloxacin] + CCCCNC(=O)OCC#CI [3-iodo-2-propynyl butylcarbamate (IPBC)]", "values": [{"measurement": "growth yield", "setting": "40 h", "value": "109 ± 2.7", "unit": "%"}, {"measurement": "growth yield", "setting": "72 h", "value": "105 ± 3.5", "unit": "%"}]}
{"smiles": "Cc1ccc(N(CC2=NCCN2)c2cccc(O)c2)cc1", "note": "[Phentolamine hydrochloride] + CCCCNC(=O)OCC#CI [3-iodo-2-propynyl butylcarbamate (IPBC)]", "values": [{"measurement": "growth yield", "setting": "40 h", "value": "86.25 ± 0.79", "unit": "%"}, {"measurement": "growth yield", "setting": "72 h", "value": "97.64 ± 0.73", "unit": "%"}]}
{"smiles": "O=C1c2ccccc2S(=O)(=O)N1CCCCN1CCN(c2ncccn2)CC1", "note": "[Ipsapirone] + CCCCNC(=O)OCC#CI [3-iodo-2-propynyl butylcarbamate (IPBC)]", "values": [{"measurement": "growth yield", "setting": "40 h", "value": "87.4 ± 4.8", "unit": "%"}, {"measurement": "growth yield", "setting": "72 h", "value": "90.7 ± 1.8", "unit": "%"}]}
{"smiles": "CCCNC(C)(C)COC(=O)c1ccccc1", "note": "[Meprylcaine hydrochloride] + CCCCNC(=O)OCC#CI [3-iodo-2-propynyl butylcarbamate (IPBC)]", "values": [{"measurement": "growth yield", "setting": "40 h", "value": "87.7 ± 7.6", "unit": "%"}, {"measurement": "growth yield", "setting": "72 h", "value": "91.8 ± 5.1", "unit": "%"}]}
{"smiles": "N=C(N)c1ccc(OCCCCCOc2ccc(C(=N)N)cc2)cc1", "note": "[Pentamidine isethionate] + CCCCNC(=O)OCC#CI [3-iodo-2-propynyl butylcarbamate (IPBC)]", "values": [{"measurement": "growth yield", "setting": "40 h", "value": "2.7 ± 0.48", "unit": "%"}, {"measurement": "growth yield", "setting": "72 h", "value": "2.1 ± 0.42", "unit": "%"}]}
{"smiles": "CN1CCN(C(=O)OC2c3nccnc3C(=O)N2c2ccc(Cl)cn2)CC1", "note": "(stereo not drawn) [Zopiclone] + CCCCNC(=O)OCC#CI [3-iodo-2-propynyl butylcarbamate (IPBC)]", "values": [{"measurement": "growth yield", "setting": "40 h", "value": "91.8 ± 2.5", "unit": "%"}, {"measurement": "growth yield", "setting": "72 h", "value": "93 ± 1.4", "unit": "%"}]}
{"smiles": "O=P(O)(O)C(O)(Cc1cccnc1)P(=O)(O)O", "note": "[Risedronic acid monohydrate] + CCCCNC(=O)OCC#CI [3-iodo-2-propynyl butylcarbamate (IPBC)]", "values": [{"measurement": "growth yield", "setting": "40 h", "value": "88.8 ± 2.7", "unit": "%"}, {"measurement": "growth yield", "setting": "72 h", "value": "91.66 ± 0.42", "unit": "%"}]}
{"smiles": "CO[C@H]1/C=C/O[C@@]2(C)Oc3c(C)c(O)c4c(c3C2=O)C2=NC3(CCN(CC(C)C)CC3)NC2=C(NC(=O)/C(C)=C\\C=C\\[C@H](C)[C@H](O)[C@@H](C)[C@@H](O)[C@@H](C)[C@H](OC(C)=O)[C@@H]1C)C4=O", "note": "[Rifabutin] + CCCCNC(=O)OCC#CI [3-iodo-2-propynyl butylcarbamate (IPBC)]", "values": [{"measurement": "growth yield", "setting": "40 h", "value": 99.4, "unit": "%"}, {"measurement": "growth yield", "setting": "72 h", "value": "97.1 ± 8.4", "unit": "%"}]}
{"smiles": "CCCCOc1ccc(CC(=O)NO)cc1", "note": "[Bufexamac] + CCCCNC(=O)OCC#CI [3-iodo-2-propynyl butylcarbamate (IPBC)]", "values": [{"measurement": "growth yield", "setting": "40 h", "value": "99.59 ± 0.16", "unit": "%"}, {"measurement": "growth yield", "setting": "72 h", "value": "95.438 ± 1e-14", "unit": "%"}]}
{"smiles": "CCOc1ccccc1OC(c1ccccc1)C1CNCCO1", "note": "(stereo not drawn) [Reboxetine mesylate] + CCCCNC(=O)OCC#CI [3-iodo-2-propynyl butylcarbamate (IPBC)]", "values": [{"measurement": "growth yield", "setting": "40 h", "value": "82.92 ± 0.32", "unit": "%"}, {"measurement": "growth yield", "setting": "72 h", "value": "90.61 ± 0.63", "unit": "%"}]}
{"smiles": "CCCCCC[C@H]1C(=O)O[C@H](C)[C@H](NC(=O)c2cccc(NC=O)c2O)C(=O)O[C@@H](C)[C@@H]1OC(=O)CC(C)C", "note": "[Antimycin A] + CCCCNC(=O)OCC#CI [3-iodo-2-propynyl butylcarbamate (IPBC)]", "values": [{"measurement": "growth yield", "setting": "40 h", "value": "17.6 ± 1.1", "unit": "%"}, {"measurement": "growth yield", "setting": "72 h", "value": "42.9 ± 2.4", "unit": "%"}]}
{"smiles": "CC(N)C(O)c1ccccc1", "note": "(stereo not drawn) [Phenylpropanolamine hydrochloride] + CCCCNC(=O)OCC#CI [3-iodo-2-propynyl butylcarbamate (IPBC)]", "values": [{"measurement": "growth yield", "setting": "40 h", "value": "97.1 ± 7.5", "unit": "%"}, {"measurement": "growth yield", "setting": "72 h", "value": "101 ± 3.5", "unit": "%"}]}
{"smiles": "Nc1nc(O)c2ncn(CCC(CO)CO)c2n1", "note": "[Penciclovir] + CCCCNC(=O)OCC#CI [3-iodo-2-propynyl butylcarbamate (IPBC)]", "values": [{"measurement": "growth yield", "setting": "40 h", "value": "82.76 ± 0.48", "unit": "%"}, {"measurement": "growth yield", "setting": "72 h", "value": "95.6 ± 1.3", "unit": "%"}]}
